“And” between values parts separate entries of the source, which are not always exact repeats. Equal entries are not always repeated. Records with an inconclusive call do not appear. The source made the active and inactive calls. Calls come from the whole dose curve; as a rule, active = well fitted inhibition curve with a large enough effect; inconclusive = small, poorly fitted or top-dose-only effect; inactive = no such curve, though single readings can be large or run the other way.
Biological target: Cytochrome P450 3A4 (Homo sapiens) (UniProt P08684)
Sequence (P08684 whole entry, looked up): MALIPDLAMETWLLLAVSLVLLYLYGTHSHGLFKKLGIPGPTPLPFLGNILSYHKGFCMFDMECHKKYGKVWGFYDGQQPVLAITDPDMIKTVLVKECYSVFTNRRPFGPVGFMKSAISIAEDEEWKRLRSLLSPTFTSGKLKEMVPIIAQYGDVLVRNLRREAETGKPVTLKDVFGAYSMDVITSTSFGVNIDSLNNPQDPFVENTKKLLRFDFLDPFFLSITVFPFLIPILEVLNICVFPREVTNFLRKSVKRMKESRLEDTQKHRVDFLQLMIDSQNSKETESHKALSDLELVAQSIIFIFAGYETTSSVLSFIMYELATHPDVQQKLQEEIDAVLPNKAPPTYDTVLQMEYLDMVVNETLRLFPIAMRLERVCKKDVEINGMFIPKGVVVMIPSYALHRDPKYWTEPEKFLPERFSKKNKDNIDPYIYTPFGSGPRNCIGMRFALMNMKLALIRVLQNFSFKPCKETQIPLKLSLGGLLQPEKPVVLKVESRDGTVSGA
Assay: qHTS Assay for Inhibitors and Substrates of Cytochrome P450 3A4 (AID 884); note: nearly all actives have a fitted effect of over 50% in size
Details: recombinant CYP3A4, Luciferin-PPXE luminescence; series mostly up to 57.1 µM
Outline: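 20 nM human CYP3A4 with 25 uM Luciferin-PPXE (at KM) in 200 mM KPO4, preincubated 10 min with compound; NADPH regeneration started a 60 min RT reaction. Luciferin detected by luminescence, normalized to 57 uM ketoconazole as full inhibition.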
Potency is the fitted concentration of half-maximal effect.

Potency, active:
COCC#Cc1ccc(C2C(C)CCC3C(=O)N4C(CCC(C)C4c4ccc(C#CCOC)cc4)C(=O)N32)cc1 (centres undefined) 1.26 µM
C=CCC1C=CC(Oc2ccc(F)cc2C)C(CO)O1 (centres undefined) 3.98 µM
COc1ccc(O[C@H]2C=C[C@@H](c3ccccc3)O[C@H]2CO/N=C\C[C@@H]2C=C[C@H](OC(C)=O)[C@H](COC(C)=O)O2)cc1 3.98 µM
COc1ccc(O[C@H]2C=C[C@@H](c3ccccc3)O[C@H]2COC(=O)CC/C(C)=N\O[C@@H](C)CN2CCCc3nc(C)c(C)cc32)cc1 3.16 µM
C/C=C/OC(=O)NC(c1ccccc1)[C@]1(C(C)=O)CCOC1=O (some centres undefined) 0.0316 µM
CCO[C@H](c1cc(OC)cc([N+](=O)[O-])c1OC)[C@H](C)/C=C\CC(=O)OC 3.98 µM
CC(C)CCN1CCc2nc(COc3ccccc3)c3c(c2C1)COC(C)C3 (centres undefined) 3.16 µM
COc1cc(OC)c2c(=O)c(-c3ccc4c(c3)OCO4)coc2c1 6.31 µM
C=C1C(=O)OC2C[C@@]3(C)CCCC(C)C3=CC12 (some centres undefined) 7.94 µM
CC(C)(C)c1ccc(OC2C(O)COC2/C=C/C#Cc2ccccc2)cc1 (centres undefined) 3.16 µM and 3.98 µM
COc1ccc2c(c1)OC/C(=C/c1ccc(OC)c(OC)c1)C2=O 7.94 µM
Nc1nc2c(ncn2C2OC(COC(=O)c3ccccc3)C(OC(=O)c3ccccc3)C2OC(=O)c2ccccc2)c(=O)[nH]1 (centres undefined) 3.98 µM
CC(=O)OCC1OC(c2ccc3c(c2)OCO3)C=CC1OC(C)=O (centres undefined) 3.98 µM
C[C@@H](c1ccccc1)N1C(=O)[C@H]2[C@H]3[C@H](O)[C@H](O)C/C(=N/OC[C@@H](O)COCc4ccco4)[C@@H]3CC[C@@H]2C1=O 3.16 µM
CC(=O)c1c(O)cc(O)cc1O 3.16 µM
COc1ccc(-c2cc(=O)c3ccccc3o2)cc1 2 µM
COc1ccc(C#CC2C=CC(Oc3cc(C)cc(C)c3)C(CO)O2)cc1 (centres undefined) 1.58 µM
COc1ccc(O[C@H]2C=C[C@@H](c3ccccc3)O[C@H]2COC(=O)CC/C(C)=N/O[C@@H]2O[C@H](COC(C)=O)[C@H](OC(C)=O)[C@H](OC(C)=O)[C@H]2OC(C)=O)cc1 5.01 µM
COc1cc2c(cc1OC)-c1c(oc3cc(O)cc(O)c3c1=O)CO2 10 µM
C=CCC1C=CC(Oc2ccc(OC)cc2)C(COC(=O)c2ccc(Br)cc2)O1 (centres undefined) 3.16 µM
COc1ccc(/C=C/C2=CC3(C)CC2(C)C(c2ccc(OC)cc2)CC3=O)cc1 (centres undefined) 5.01 µM
COC(=O)C/C=C\[C@@H](C)[C@@H](/C=N\OC[C@@H]1O[C@H](c2ccccc2)C=C[C@@H]1Oc1ccc(OC)cc1)OC 3.16 µM
COc1cccc([C@@H]2Oc3ccc(OC)cc3/C(=N/OC[C@@H](O)COCc3ccco3)[C@@H]2O)c1 3.16 µM
COc1cccc([C@@H]2Oc3ccc(OC)cc3/C(=N/O[C@@H](C)c3cc(-c4c(C)cc(C)cc4C)no3)[C@@H]2O)c1 1.58 µM
COC(=O)C[C@@H]1O[C@H]1[C@H](C)[C@@H](OC)C(C)C 3.98 µM
COc1ccc(-c2cc(=O)c3ccccc3o2)cc1OC 7.94 µM
CC(=O)Oc1c(-c2ccccc2)oc2c(CC=C(C)C)c3c(c(OC(C)=O)c2c1=O)C=CC(C)(C)O3 10 µM
C/C(CCC(=O)OC[C@@H]1O[C@H](C#Cc2ccccc2)C=C[C@@H]1Oc1ccc(C)cc1)=N/O[C@@H](C)CN1CCCc2nc(C)c(C)cc21 3.98 µM
COc1ccc(O[C@H]2C=C[C@@H](c3ccccc3)O[C@H]2CO/N=C2/[C@H]3O[C@@H]3[C@@H](O)[C@H]3[C@H]2CCn2c(=O)n(-c4ccccc4)c(=O)n23)cc1 3.16 µM
COc1ccc(O[C@H]2C=C[C@@H](c3ccccc3)O[C@@H]2CO/N=C(\C)CCN2CCCc3nc(C)c(C)cc32)cc1 3.16 µM
C=CC[C@@H]1C=C[C@H](Oc2ccc(C)cc2)[C@H](COC(=O)NCc2cccc3ccccc23)O1 3.16 µM
COc1ccc(O[C@H]2C=C[C@@H](c3ccccc3)O[C@H]2COC(=O)CC/C(C)=N\O[C@@H](C)CN2CCCCc3nc(C)c(C)cc32)cc1 3.98 µM
CC(C)=CCc1c(O)cc2occ(-c3ccc4c(c3)OCO4)c(=O)c2c1O 3.98 µM
Cc1ccc(S(=O)(=O)N[C@H]2COC(=O)[C@@H](Cc3ccccc3)NC(=O)[C@@H](C)COC(=O)C/C=C\[C@@H]2C)cc1 3.98 µM
CCCCC#CC1C=CC(Oc2ccc(C(=O)OC)cc2)C(COC(=O)OCC)O1 (centres undefined) 3.98 µM
COc1ccc(O[C@H]2C=C[C@@H](c3ccccc3)O[C@H]2COC(=O)CC/C(C)=N\O[C@@H](C)c2cn([C@H]3COC[C@H]3O)nn2)cc1 3.98 µM
COc1ccc(O[C@H]2C=C[C@@H](c3ccccc3)O[C@@H]2CO/N=C(\C)CCN2CCCCc3nc(C)c(C)cc32)cc1 3.98 µM
C=C(C)C(O)/C=C/c1cccc(OC)c1 (centres undefined) 3.98 µM
C=C1C2CC[C@@]3(C)C(c4ccoc4)OC(=O)C[C@@]13OC1CC(OC(C)=O)C(C)(C)C(CC(=O)OC)[C@@]12C (some centres undefined) 1.26 µM
